This is part of a sample that, as a whole, favours compounds with a hit. Of some 79,000 tested, about 15% had one in any assay. Unmarked numbers belong to inactive results. The source made the active and inactive calls. Cut-off read from the data, not from the text of the source: active = growth inhibition above about 70%; inactive = the rest.

These results are taken from PubChem BioAssay (NCI).

Test [1] is described as follows: NCI Yeast Anticancer Drug Screen. Data for the rad50 strain (AID 155).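 Note: 0% = growth of vehicle-only cultures of the same strain.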 The settings on record: S. cerevisiae rad50 strain growth inhibition; at 50.0 µM; stronger effect = higher value. The essentials:
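Cells are treated with compound, grown, and their growth is then scored against vehicle-only cultures of the same repair-deficient yeast strain.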

A short description of test [2]: NCI Yeast Anticancer Drug Screen. Data for the mec2-1 strain (AID 157). The conditions noted are these: S. cerevisiae mec2-1 strain, at 50.0 µM, stronger effect = higher value. In short, it runs like this:
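Using mec2-1 yeast: add compound, measure growth, express inhibition versus vehicle-treated cultures.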

Test [3] is described as follows: NCI Yeast Anticancer Drug Screen. Data for the sgs1 mgt1 strain (AID 161).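 Note: 0% = growth of cultures given vehicle only.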 The conditions noted are these: S. cerevisiae sgs1 mgt1 strain, at 50.0 µM, stronger effect = higher value. In short, it runs like this:
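Compounds are added to genetically altered yeast, and growth is compared with cultures given vehicle alone to give percent inhibition.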

Test [4] is described as follows: NCI Yeast Anticancer Drug Screen. Data for the cln2 rad14 strain (AID 165).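 Note: 0% = growth equal to vehicle treated cultures.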 The conditions noted are these: S. cerevisiae cln2 rad14 strain, at 50.0 µM, stronger effect = higher value. In short, it runs like this:
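Yeast strain cln2 rad14, bearing defects in cell cycle control and DNA repair, serves as the test system; values reflect growth inhibition compared with vehicle.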

Test [5] in a line: NCI Yeast Anticancer Drug Screen. Data for the bub3 strain (AID 167). The settings on record: S. cerevisiae bub3 mutant strain, at 50.0 µM, stronger effect = higher value. In short, it runs like this: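 Part of a panel of yeast mutants defective in DNA damage repair or cell cycle regulation. Each strain is grown with compound, and inhibition is calculated relative to solvent-treated cultures.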

Test [6] can be described thus: NCI Yeast Anticancer Drug Screen. Data for the mlh1 rad18 strain (AID 175). The settings on record: S. cerevisiae mlh1 rad18 strain growth inhibition; at 50.0 µM; stronger effect = higher value. The essentials: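 Steps: expose repair-defective yeast to compound; measure growth; express inhibition against vehicle-treated controls.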

Turning to `COc1ccc(N(Cc2ccc(C)o2)C(=S)Nc2ccccc2)cc1`, the growth inhibition was -3.6% in test [1]; -5.4% in test [2]; 9.7% in test [3]; 8.9% in test [4]; 36% in test [5]; 7.05% in test [6].

For `c1ccc2c3c(ccc2c1)Oc1ccc2ccccc2c1C3CCC1c2c(ccc3ccccc23)Oc2ccc3ccccc3c21`, the growth inhibition in test [1] is -8.75%; in test [2] it was -19.6%; in test [3], -4.9%; in test [4], 1.5%; in test [5], -17.2%; in test [6], 7.75%.

As for `CC1C2=C(CCCC2=O)O/C1=N\O` (stereo not given), the growth inhibition was 11.4% in test [1]; -6.85% in test [2]; -0.85% in test [3]; -24.9% in test [4]; 6.7% in test [5]; 12.2% in test [6].

Turning to `CC(C)C(=O)OCC1OC(n2cnc3c(=S)nc[nH]c32)C(OC(=O)C(C)C)C1OC(=O)C(C)C` (stereo not given), the growth inhibition in test [1] is -6.8%; in test [2], 2.2%; in test [3] it was 2.4%; in test [4] it was -13.4%; in test [5], -9.55%; in test [6], 2.1%.

For the molecule `CC(=O)C1C(=O)C(=O)N(c2ccc([N+](=O)[O-])cc2)C1=O` (stereo not given), the growth inhibition was -26.9% in test [1]; -37.4% in test [2]; -10.7% in test [3]; 20.9% in test [4]; -1.9% in test [5]; -37.5% in test [6].

With `CCCC(C)C(=O)OCCOC` (stereo not given), the growth inhibition is 2.85% in test [1]; -5.3% in test [2]; -2.95% in test [3]; -19.1% in test [4]; 4.45% in test [5]; 0% in test [6].

As to `COC(=O)[C@@H]1[C@H](OC(C)=O)CCC2[C@@]3(C[C@@H](c4ccoc4)O[C@@H]3OC)[C@H](C)CC[C@]21C(=O)OC` (stereo not given in full), the growth inhibition in test [1] was -12.4%; in test [2], -5.1%; in test [3], -39%; in test [4], -8.7%; in test [5], -36.9%; in test [6] it was -37.5%.

Turning to `C[n+]1ccc(NN)cc1`, the growth inhibition in test [1] is -3.5%; in test [2], -15.8%; in test [3] it was 20.3%; in test [4], 12.6%; in test [5], 17.6%; in test [6], 4.4%.

In the case of `CCc1cccc(CC)c1NC(=O)c1ccccc1Cl`, the growth inhibition is 7.9% in test [1]; 24.6% in test [2]; 31.3% in test [3]; 0.8% in test [4]; 26.1% in test [5]; 26.8% in test [6].

For the molecule `CCCc1c(O)c(=O)c2c(OC)cc(OC)c3c4c(OC)cc(OC)c5c(=O)c(O)c(CCC)c(c1c23)c54`, the growth inhibition was 86.1% (active) in test [1]; 89.4% (active) in test [2]; 81.3% (active) in test [3]; 84.5% (active) in test [4]; 75.8% (active) in test [5]; 89% (active) in test [6].

Turning to `c1ccc(C2SCc3nc4cc5ccccc5cc4n32)cc1` (stereo not given), the growth inhibition was -21.6% in test [1]; 6.4% in test [2]; 17.1% in test [3]; 12% in test [4]; -17% in test [5]; 16.8% in test [6].

Take `COC(=O)C(C(=O)C(=O)Nc1nc2ccc([N+](=O)[O-])cc2s1)c1nc2ccc(Cl)cc2[nH]c1=O` (stereo not given): the growth inhibition in test [1] was 10.3%; in test [2] it was 17.5%; in test [3], 21.4%; in test [4] it was 26.8%; in test [5], 15%; in test [6] it was -3.1%.

`CCCSC(=O)Nc1ccc(Cc2ccc(NC(=O)SCCC)cc2)cc1`: the growth inhibition in test [1] is 2.05%; in test [2] it was -17.3%; in test [3], 16.6%; in test [4] it was 21.8%; in test [5], 16.4%; in test [6], 14.5%.

Turning to `COc1cc(N=Nc2c(Cl)cc([N+](=O)[O-])cc2Cl)c(OC)cc1N=Nc1ccc(N)nc1N`, the growth inhibition in test [1] is 23.4%; in test [2], 28%; in test [3], 7.05%; in test [4], 5.9%; in test [5], 3.85%; in test [6], 9.45%.

Consider `O=C(O)Cc1ccc(-c2ccccc2)[nH]1`, for which the growth inhibition in test [1] was 3.35%; in test [2] it was -14.7%; in test [3] it was 3.25%; in test [4], -25.8%; in test [5], -17.1%; in test [6], -12%.

On to `Brc1cc2c(cc1C1SCCS1)OCO2`, for which the growth inhibition is 49.5% in test [1]; 20.4% in test [2]; 58.5% in test [3]; 18.6% in test [4]; 28.3% in test [5]; 34.6% in test [6].

Regarding `COc1[nH]c2ccccc2c1C=O`, the growth inhibition in test [1] is 45.1%; in test [2] it was 30.6%; in test [3], 22.3%; in test [4], 17.1%; in test [5] it was 11%; in test [6] it was 24.1%.

Turning to `CC(O)CNC(C)(C)CN` (stereo not given), the growth inhibition was -7.45% in test [1]; -15.5% in test [2]; -10.4% in test [3]; 4.4% in test [4]; -18.8% in test [5]; -4% in test [6].

As to `O=S(=O)(C(c1ccccc1)C(O)(c1ccccc1)c1ccccc1)N1CCCC1` (stereo not given), the growth inhibition was 29.6% in test [1]; -0.45% in test [2]; 27.4% in test [3]; -21.8% in test [4]; 1.25% in test [5]; 22.6% in test [6].

As for `CC1(C)C/C(=C\c2ccc([N+](=O)[O-])cc2)C(=O)c2ccccc21`, the growth inhibition is 80.3% (active) in test [1]; 71.7% (active) in test [2]; 77.5% (active) in test [3]; 40.3% in test [4]; 76.5% (active) in test [5]; 89% (active) in test [6].
